Bioassay records (PubChem)
ARNT-TACC3 inh – disrupts binding between human ARNT and TACC3. AlphaScreen His-ARNT PAS-B/GST-TACC3 binding, luminescence; TACC3 fragment carries E629A point mutation. inhibition, % at 9.99 µM. 390,000 compounds, 0.66% hits. AID 623870;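 active = mean inhibition of replicates at least 50% and at least half of replicates each reaching 50%; inconclusive = half or more replicates reach 50% but mean below 50%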;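 also: 0% = complete ARNT plus TACC3 wells and 100% = ARNT alone without TACC3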
Glyco luc inh – N-linked glycosylation inhibition; D54 ERlucT glycosylation luciferase reporter, 24 h; percent of 100 nM tunicamycin response; reporter increase, % at 12.5 µM; 360,000 compounds, 0.23% hits; AID 588692;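 active = mean luciferase reporter signal, scaled so untreated is 0 and the glycosylation-blocking control 100, at or above a set limit in every replicate; inconclusive = mean reaches the limit but not every replicate does; inactive = mean below the limit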;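 also: luciferase carries N-glycosylation sites so blocking glycosylation raises the light; 0% = median of neutral control wells and 100% = median of 100 nM tunicamycin wells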
Cardio protect – myocardial damage modulation in H9c2 cells. AID 588492. 360,000 compounds, 0.63% hits. protection from H2O2 cell death, % at 20 µM. H9c2 cardiomyocytes, H2O2 injury protection, ATPLite, 2 h;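 active = compounds giving at least 50% protection of heart cells from peroxide-induced death in the single-dose screen, raw or plate-pattern-corrected value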;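 also: 0% = DMSO wells with peroxide and 100% = DMSO wells without peroxide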
aDG glyco up – alpha-DG glycosylation activation | activation, % at 10 µM | 360,000 compounds, 0.22% hits | Pro5-aDG cells, alpha-DG glycosylation AlphaScreen (IIH6); 0% Pro5, 100% B10-LARGE cell signal;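 active = activation of at least 8% versus controls, or a plate z-score of at least 8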;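 also: Pro5 are CHO cells carrying HIG-tagged alpha-DG that lacks glycosylation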
Vif imaging – HIV Vif inhibition. HEK293T cells, Vif self-association by quenched fluorescence, imaging, 24 h. inhibition, % at 7.49 µM. 340,000 compounds, 0.35% hits. AID 602346; in the data active = inhibition above about 50%, passing the limit was not always enough; inconclusive = no clear call, values can overlap the other calls; inactive = below about 31%
ARNT Alpha ctr – interferes with AlphaScreen signal, flagging false ARNT-TACC3 hits | shares compounds with ARNT-TACC3 inh | His-ARNT PASB-GST AlphaScreen artifact counter-screen, luminescence | AC50, µM (titrated, usually from 68 µM), inactives show at the highest dose activity change, negative = signal decrease | 1,200 compounds, 50% hits;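 active = every separate test run was called active for a drop in luminescence, with AC50 within twice the top valid dose, actives reach about 71 µM in these data; inconclusive = the separate test runs disagree in their calls; inactive = all runs inactive, including signal change in the wrong direction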
The depositor's hits bear a star; ? = inconclusive; / = not tested or not shown; [ ] = remark or other dose. Rows were chosen to be rich in hits. Some 1.7% of all compounds tested hit in one or more screens of this group.

SMILES	ARNT-TACC3 inh	Glyco luc inh	Cardio protect	aDG glyco up	Vif imaging	ARNT Alpha ctr
NS(=O)(=O)c1ccc(CCNC(=O)c2ccc3c(c2)OCO3)cc1	41.4*	-0.2	7.5	-0.1	9.0	4.6%
Cc1nnc2sc(SCc3ccc(Br)cc3)nn2c1=O	-6.8	1.7	8.2	-0.2	4.6	/
COc1ccc2nc(/N=C/c3c(C)[nH]n(-c4ccc(C)cc4)c3=O)sc2c1	55.5*	2.3	-8.9	0.0	-0.8	-37.3%
COc1ccc(-c2cnc3c(c2)C(=O)N([C@H](C)CO)C[C@H](C)[C@H](CN(C)C(=O)NC2CCCC2)O3)cc1	-1.0	/	/	/	/	/
CCCN1[C@@H]2c3ccc(C4=CCCC4)c(=O)n3C[C@H]1[C@H](CO)[C@H]2C(=O)N(C)C	3.4	/	/	/	/	/
COc1ccc(S(=O)(=O)N2CCCOC2CNC(=O)C(=O)NCCCn2ccnc2)cc1OC (configuration not stated)	40.3*	-1.3	-0.7	0.2	8.6	-11.2%
CCOC(=O)c1cnc(-n2[nH]c(C)cc2=O)[nH]c1=O	69.8*	-0.8	9.1	-0.1	-1.4	12.7µM*
COc1ccccc1NC(=O)CSc1ccc(-c2ccccn2)nn1	55.0*	-4.6	28.6	0.3	-0.1	14.2µM*
C[C@H](CO)N1C[C@H](C)[C@@H](CN(C)C(=O)Nc2ccc(C(F)(F)F)cc2)Oc2ncc(C3=CCCC3)cc2C1=O	80.5*	/	/	/	/	-25.9%[38 µM]
O=C(N[C@H]1CC[C@@H](CCn2cc(C3CCCCC3)nn2)O[C@@H]1CO)c1cccnc1	-4.0	/	/	/	/	/
COc1cc(/C=N/NC(=O)CCN2CCN(c3ccccc3)CC2)cc(OC)c1OC	37.9*	3.6	-2.4	-0.1	-2.1	56.3µM*
O=C(C[C@@H]1CC[C@@H]2[C@H](COC[C@H](O)CN2C(=O)c2ccc(F)cc2)O1)NC1Cc2ccccc2C1	3.1	/	/	/	/	/
O=C(c1ccccn1)N1CC[C@@H]2[C@H](CO)Nc3ccc(Br)cc3[C@@H]21	77.2*	/	/	/	/	44.9µM*
O=C(CN1CCCCCCC1)N/N=C/c1ccc(F)c(F)c1	54.5*	1.7	1.8	0.1	-2.5	-5.4%
O=C(O)CSc1ncnc2nc[nH]c12	-15.1	1.8	3.7	0.1	6.2	/
CC(C)COCc1ccc(O)c2ncccc12	67.1*	-8.3	29.7	0.2	-1.0	17.6µM*
CCC1CCCCN1S(=O)(=O)c1ccc(NC(=O)c2cccs2)cc1 (configuration not stated)	0.0	-2.9	-7.5	0.9	-6.1	/
C[C@H]1CCCCO[C@H](CN(C)C(=O)Nc2ccccc2)[C@@H](C)CN([C@@H](C)CO)C(=O)c2cc(NC(=O)C3CCCCC3)ccc2O1	1.2	/	/	/	/	/
CC1(NC(=O)CCc2nc3sc4c(c3c(=O)[nH]2)CCCC4)CCS(=O)(=O)C1 (configuration not stated)	-0.9	0.0	4.1	-0.3	0.4	/
Cc1ccc(S(=O)(=O)N(C)C)cc1NC(=O)COC(=O)c1n[nH]c(=O)c2ccccc12	-3.5	1.5	11.4	-0.1	4.5	/
COc1ccc(NC(=O)N(C)C[C@H]2Oc3ccc(NC(=O)Nc4ccc(C(F)(F)F)cc4)cc3CC(=O)N([C@H](C)CO)C[C@H]2C)cc1	-6.8	/	/	/	/	/
CCC(C)n1c(NC(=O)c2ccccc2)c(C#N)c2nc3ccccc3nc21 (configuration not stated)	/	3.2	-7.7	2.1	15.3	/
CCCN(CCC)c1nc2ccccc2n2c(C)nnc12	-1.0	3.6	-10.9	0.5	-4.7	/
CC(C)(C)OC(=O)N1CCN(Cc2ccc(O)c3ncccc23)CC1	/	/	/	/	/	1.1µM*
Cc1ccc2nc(-c3ccccn3)[nH]c2c1	38.8*	-19.2	-23.6	-0.1	-4.9	-15.3%
COCCCNc1ccn2nc(-c3ccc(OCCN4CCOCC4)cc3)cc2n1	/	0.9	0.0	-0.4	-0.6	/
CN1C(=O)c2cc(NC(=O)C3CC3)ccc2OC[C@@H]2O[C@@H](CC(=O)NCC3CCCCC3)CC[C@H]21	-3.6	/	/	/	/	/
